Measured values as given in PubChem BioAssay AID1053 (University of Pittsburgh Molecular Library Screening Center, 2008).
“And” between values parts separate entries of the source, which are not always exact repeats. Equal entries are not always repeated. The source made the active and inactive calls. How the calls were made is not given here.

Molecular target: Serine/threonine-protein kinase PLK1 (Homo sapiens) (UniProt P53350)
Experiment: Plk1 polo box domain binding inhibitors, SAR follow-up, biochemical, fluorescence polarization, purchased analogs (AID 1053)
Details: Plk1 PBD fluorescence polarization peptide binding; at 20 µM; hits give high values

Sequence of Serine/threonine-protein kinase PLK1 (Homo sapiens) (P53350 whole entry, looked up, the tested form may be a part): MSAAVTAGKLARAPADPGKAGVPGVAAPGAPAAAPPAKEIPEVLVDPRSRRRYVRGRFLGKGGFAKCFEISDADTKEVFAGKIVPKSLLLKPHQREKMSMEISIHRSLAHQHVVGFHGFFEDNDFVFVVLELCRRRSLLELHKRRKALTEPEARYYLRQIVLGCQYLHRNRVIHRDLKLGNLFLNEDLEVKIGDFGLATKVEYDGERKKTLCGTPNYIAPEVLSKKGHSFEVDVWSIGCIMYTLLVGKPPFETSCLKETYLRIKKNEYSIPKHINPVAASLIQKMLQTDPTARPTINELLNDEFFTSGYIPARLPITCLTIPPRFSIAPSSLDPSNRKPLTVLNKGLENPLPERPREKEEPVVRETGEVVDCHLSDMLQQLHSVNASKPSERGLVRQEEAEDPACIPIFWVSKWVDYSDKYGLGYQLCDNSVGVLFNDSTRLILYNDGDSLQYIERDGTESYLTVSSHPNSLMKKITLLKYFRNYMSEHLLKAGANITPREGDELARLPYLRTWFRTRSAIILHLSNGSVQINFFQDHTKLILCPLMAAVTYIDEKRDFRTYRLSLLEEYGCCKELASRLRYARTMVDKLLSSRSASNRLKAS

inhibition, inactive:
CCN(CC)CCOC(=O)c1ccc(N=Cc2c(O)n(C)c(=O)[nH]c2=O)cc1 -180%
COc1ccccc1N(CN1C(=O)c2ccc([N+](=O)[O-])cc2C1=O)C(C)=O -55.2%
COc1ccccc1N(/N=C1\Sc2ccccc2C1=O)C(C)=O 6.58%
Cn1c(=O)c2nc(-c3ccccc3)c(=O)[nH]c2n(C)c1=O -31.3%
CCCCCC(=O)N(CN1C(=O)c2ccccc2C1=O)c1cccc(C(=O)O)c1 -10.1%
CC1CN(c2cc3nccnc3cc2F)CC(C)O1 (stereo not given) -46.8%
O=c1[nH]c(=O)c2nc(-c3ccc(Cl)cc3)cnc2[nH]1 -45.5%
CCOC(=O)c1ccc(N=Cc2c(O)n(Cc3cccs3)c(=O)[nH]c2=O)cc1 -25.6%
CCOC(=O)c1ccc(NC(=O)C2C3C=CC(C3)C2(C)C(=O)O)cc1 (stereo not given) -56.5%
CCN(CC)CCOC(=O)c1ccc(N=Cc2c(O)n(Cc3ccccc3)c(=O)[nH]c2=O)cc1 -220%
CCOC(=O)c1ccc(NC(=O)C2CCC(C(C)(C)C)CC2)cc1 (stereo not given) 8.43%
CCOC(=O)c1ccc(NC(=O)c2cc3ccccc3c(=O)o2)cc1 -35.6%
Cc1ccc(-c2nnc3[nH]c(=O)n(C)c(=O)c3n2)cc1 -28.5% and -24.3%
CCOC(=O)c1ccc(NC(=O)C2CC(=O)N=C(N)S2)cc1 (stereo not given) -67.2%
COc1ccc(N(CN2C(=O)c3cc(Cl)c(Cl)cc3C2=O)C(C)=O)cc1 -52.7%
